This passage reports Potency, max response and activation results from PubChem BioAssay (NCATS).

A short description of test [1]: Cell Viability - BJ (AID 421; calls by dose curve;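 also: potency is read from the fitted curve at half-maximal effect; cells exposed to compound for 40 hours at 37 °C before readout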). Particulars: BJ fibroblast viability, qHTS. An outline of the steps: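 Cytotoxicity in human BJ foreskin fibroblasts is scored as loss of cellular ATP after a 40-hour exposure, measured by luciferase luminescence. Controls are DMSO and 100 uM tamoxifen.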
For orientation: qHTS replaces the single test concentration by a dilution series.

Test [2] in a line: Cell Viability - HepG2 (AID 433; calls by dose curve;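 also: potency is read from the fitted curve at half-maximal effect; cells exposed to compound for 40 hours; potency for ATP loss meaning cytotoxicity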). To be noted: qHTS. An outline of the steps: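 ATP luminescence (CellTiter-Glo) after 40 h compound exposure, 37 °C, HepG2, 1500 cells/well, complete medium. Normalized: DMSO = basal, 100 uM tamoxifen = 100% inhibition. AC50 via standard Hill equation.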
A short description of test [3]: Cell Viability - Mesenchymal (AID 546).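 Also: cells exposed to compound for 40 hours before reading.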 Particulars: mesenchymal cells viability, qHTS; activity change, negative = cytotoxicity: at 91.7 µM (top of the series). In outline:
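Human kidney mesenchymal cells from normal renal glomeruli, 1000 cells/well, rested 5 hr at 37 °C, then treated 40 hr at 37 °C in complete medium. Cellular ATP read by CellTiter-Glo luminescence; AC50 from Hill-equation fits.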

Test [4] can be described thus: Cellular Toxicity (caspase-3) Jurkat (AID 655).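 Also: cells exposed to compound for 16 h at 37 °C before reading.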 To be noted: Jurkat caspase-3 activation, luminescence; caspase-3 activation: at 92.2 µM (top of the series), DMSO = 0%, tamoxifen = 100%. An outline of the steps:
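Luminescent caspase-3/7 readout (aminoluciferin substrate cleavage) in human T-cell leukemia Jurkat cells after 16 hr compound exposure. Concentration-response normalized to DMSO and 100 uM tamoxifen; AC50 by standard Hill equation.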

Test [5] in a line: Cell Viability - LYMP2-003 (AID 965).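 Also: cells exposed to compounds for 24 h before reading; 0% = DMSO only and full effect = 92 µM tetraoctylammonium bromide; nearly all actives have a fitted effect of over 50% in size.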 Particulars: LYMP2-003 lymphoblastoid cell viability; series mostly up to 92.2 µM. In outline: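 CellTiter-Glo luminescence (cellular ATP) after 24 h compound exposure at 37 C in complete medium; 2500 cells/well, 5 h settling beforehand. Concentration-response fitted to standard Hill equation for AC50. Tetraoctylammonium bromide served as positive control.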

Test [6] can be described thus: Cell Viability - LYMP2-011 (AID 969).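 Also: 0% = DMSO only and full inhibition = 92 µM tetraoctylammonium bromide; nearly all actives have a fitted effect of over 60% in size.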 To be noted: LYMP2-011 lymphoblastoid cells viability; series mostly up to 92.2 µM. An outline of the steps:
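Acute toxicity is scored as a concentration-dependent drop in intracellular ATP of a human lymphoblastoid line after 24 hr treatment. Values are AC50s modeled with the Hill equation.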

A short description of test [7]: Cell Viability - LYMP2-021 (AID 974).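 Also: compound exposure lasts 24 hours at 37 °C; % is scaled to controls: 0 for no effect and ±100 for the full control effect; nearly all actives have a fitted effect of over 55% in size.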 To be noted: LYMP2-021 lymphoblastoid cells viability; series mostly up to 92.2 µM. An outline of the steps: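 Concentration-response cytotoxicity in a human lymphoblastoid line: 24 hr treatment at 37 C in complete culture medium, tetraoctylammonium bromide as positive control, luminescent ATP quantitation as viability measure.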

The nature of test [8]: Cell Viability - LYMP2-023 (AID 975).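 Also: plate controls were DMSO only for no effect and 92 µM tetraoctylammonium bromide control for full effect; nearly all actives have a fitted effect of over 55% in size.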 To be noted: LYMP2-023 lymphoblastoid cell viability; series mostly up to 92.2 µM. An outline of the steps: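 Concentration-dependent drop in intracellular ATP measures acute cytotoxicity in a human lymphoblastoid line treated for 24 hours in complete culture medium. AC50 values are taken from Hill-equation fits of qHTS data.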
Test [9] in a line: Cell Viability - LYMP2-025 (AID 976).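 Also: plate controls were DMSO only for no effect and tetraoctylammonium bromide control for full effect.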 Particulars: LYMP2-025 lymphoblastoid cell viability; series mostly up to 92.2 µM. In outline:
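In qHTS format, LYMP2-025 lymphoblastoid cells in complete culture medium received compound for 24 hr; ATP-based CellTiter-Glo signal gave viability, with AC50 derived by Hill equation.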

Test [10] is described as follows: Cell Viability - LYMP2-002 (AID 977).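 Also: plate controls were DMSO only for no effect and 92 µM tetraoctylammonium bromide for full effect.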 Particulars: LYMP2-002 lymphoblastoid cell viability, qHTS; series mostly up to 92.2 µM. In outline:
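Human lymphoblastoid LYMP2-002 cells, 2500 per well, exposed to compounds for 24 h at 37 C in complete medium; viability read as intracellular ATP by CellTiter-Glo luminescence, AC50 from Hill fits.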

The nature of test [11]: Cell Viability - LYMP2-008 (AID 980). Also: % is scaled to controls: 0 for no effect and ±100 for the full control effect; nearly all actives have a fitted effect of over 60% in size. To be noted: LYMP2-008 lymphoblastoid cell viability, qHTS; series mostly up to 92.2 µM. An outline of the steps:
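Acute cytotoxicity is scored as concentration-dependent loss of cellular ATP in a human lymphoblastoid line after 24 hr treatment at 37 C. ATP is quantified by luciferase luminescence.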

The nature of test [12]: Cell Viability - LYMP2-014 (AID 983).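 Also: plate controls were DMSO only for no effect and 92 µM tetraoctylammonium bromide for full effect; nearly all actives have a fitted effect of over 50% in size.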 To be noted: LYMP2-014 lymphoblastoid cells, viability qHTS; series mostly up to 92.2 µM. In outline: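 Decrease in intracellular ATP after 24 hr treatment at 37 C, measured by luciferase luminescence, indicated cytotoxicity. Concentration-response data were fitted with the standard Hill equation to give AC50.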
A short description of test [13]: Cell Viability - LYMP2-016 (AID 984). Also: % is scaled to controls: 0 for no effect and ±100 for the full control effect; nearly all actives have a fitted effect of over 55% in size. To be noted: LYMP2-016 lymphoblastoid cell viability, qHTS; series mostly up to 92.2 µM. In outline: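 qHTS, 1536-well: 2500 LYMP2-016 cells/well, 5 hr 37 C, compound added, 24 hr 37 C, CellTiter-Glo 30 min RT, luminescence. Tetraoctylammonium bromide positive control. AC50 via Hill fit.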
Test [14] can be described thus: Cell Viability - LYMP2-018 (AID 985).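 Also: compound exposure lasted 24 hr at 37 °C; plate controls were DMSO only for no effect and tetraoctylammonium bromide at 92 µM for full effect; nearly all actives have a fitted effect of over 50% in size.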 To be noted: LYMP2-018 lymphoblastoid cells, viability (qHTS); series mostly up to 92.2 µM. An outline of the steps:
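Acute cytotoxicity is scored as a concentration-dependent drop in intracellular ATP after 24 hr exposure of the lymphoblastoid line in complete culture medium, measured by luciferase luminescence. Potency is expressed as AC50 from Hill modelling.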

A short description of test [15]: Cell Viability - LYMP2-022 (AID 987).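 Also: 0% = DMSO alone and full effect = tetraoctylammonium bromide at 92 µM; nearly all actives have a fitted effect of over 55% in size.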 To be noted: LYMP2-022 lymphoblastoid cell viability; series mostly up to 92.2 µM. In outline: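 Acute toxicity in a human lymphoblastoid line is scored as decreased intracellular ATP after 24 hr compound treatment at 37 C. ATP is measured by CellTiter-Glo luminescence; curves are fitted with the Hill equation to give AC50.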

Test [16] is described as follows: Cell Viability - LYMP2-024 (AID 988).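 Also: plate controls were DMSO only for no effect and 92 µM tetraoctylammonium bromide for full effect; nearly all actives have a fitted effect of over 60% in size.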 Particulars: LYMP2-024 lymphoblastoid cell viability; series mostly up to 92.2 µM. An outline of the steps: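 Acute toxicity is measured as concentration-dependent loss of intracellular ATP in a human lymphoblastoid line treated 24 hours at 37 C. Luciferase luminescence quantifies ATP; AC50 values come from standard Hill-equation modelling.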

A short description of test [17]: Cell Viability - LYMP2-026 (AID 989). Also: % is scaled to controls: 0 for no effect and ±100 for the full control effect; nearly all actives have a fitted effect of over 50% in size. Particulars: LYMP2-026 lymphoblastoid cell viability, qHTS; series mostly up to 92.2 µM. In outline:
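Concentration-dependent loss of intracellular ATP in human lymphoblastoid cells after 24 hr at 37 C, quantified by luciferase luminescence. AC50 derived from standard Hill equation.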

Test [18] in a line: qHTS assay for small molecule antagonists of retinoid X receptor alpha signaling (AID 588546; active = well fitted inhibition curve with a large enough effect in the signal ratio, with a control signal flat, not every such curve was filed as active; the % refers to the signal ratio;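 also: cells stimulated with 9-cis-retinoic acid as agonist; % is scaled to controls: 0 for no effect and ±100 for the full control effect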). To be noted: HEK293T RXRa-UAS-bla, beta-lactamase ratio, antagonist mode; measured here: W530 green channel, cytotoxicity proxy. An outline of the steps: (§1)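 Beta-lactamase reporter inhibition, read as CCF4 fluorescence ratio (ex 405, em 460/530 nm) after 2 h at RT. HEK293T UAS-bla cells, 2500/well, were stimulated with 9-cis-RA at 500 or 100 nM final alongside test compound for 18 h at 37 C.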

In test [19] the target is Retinoic acid receptor RXR-alpha (Homo sapiens) (UniProt P19793). Described as above. Particulars: HEK293T RXRa-UAS-bla, beta-lactamase ratio, antagonist mode. An outline of the steps:
as §1

Test [20] can be described thus: qHTS assay for environmental chemicals that activate the Aryl hydrocarbon Receptor (AhR) signaling pathway (AID 651777). Also: % of control where 0% means no effect; nearly all actives have a fitted effect of over 15% in size. Particulars: 1A2-DRE human hepatoma cells, luciferase, 24 h; activation: stronger effect = higher value. An outline of the steps:
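AhR activation is scored as a rise in luciferase from a stable DRE–CYP1A2 promoter construct in human hepatoma cells. Treatment lasts 24 hr at 37 C; detection uses One-Glo after 30 min at room temperature.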

Values joined by “and” are separate entries in the source; they are usually repeats but may differ in a detail not shown here. Identical values can stand only once. Results filed as inconclusive are left out. Active and inactive are the calls of the source. Unless noted, calls follow the shape of the dose curve; as a rule, active = well fitted curve in the direction sought with a large enough effect; inconclusive = small, poorly fitted or top-dose-only effect, or another doubt; inactive = no such curve, though single readings can be large; an effect the other way counts as inactive or inconclusive.

Sequence of Retinoic acid receptor RXR-alpha (Homo sapiens) (P19793 whole entry, looked up): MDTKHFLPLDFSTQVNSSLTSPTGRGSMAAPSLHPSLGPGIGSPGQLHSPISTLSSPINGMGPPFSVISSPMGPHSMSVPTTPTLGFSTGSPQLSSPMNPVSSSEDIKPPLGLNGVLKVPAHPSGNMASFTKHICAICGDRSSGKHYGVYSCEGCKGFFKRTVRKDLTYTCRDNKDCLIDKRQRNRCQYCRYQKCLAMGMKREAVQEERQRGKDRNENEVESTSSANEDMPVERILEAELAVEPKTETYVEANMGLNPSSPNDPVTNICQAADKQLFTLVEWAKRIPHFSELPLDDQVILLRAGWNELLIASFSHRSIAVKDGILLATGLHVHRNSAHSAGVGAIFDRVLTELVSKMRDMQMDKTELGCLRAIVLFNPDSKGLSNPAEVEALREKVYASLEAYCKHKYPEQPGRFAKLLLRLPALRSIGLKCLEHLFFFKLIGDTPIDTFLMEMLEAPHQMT

Regarding `O=[N+]([O-])c1ccccc1Nc1ccccc1`, the Potency in test [1] and in [2] was > 92 µM (inactive) throughout. Moreover, the Potency entry in test [3], in [4], in test [5], in test [6], in test [7] and in test [8] was “inactive” each time. Besides, the Potency result in [9], in test [10], in test [11], in [12], in test [13] and in test [14] was “inactive” throughout. In addition, the Potency result in test [15], in test [16] and in test [17] was “inactive” throughout. Further, the max response in [18] was -9.17%; in test [19], 0.845% (inactive). Further, the activation in [20] was 1.93% (inactive).
On to `COc1ccc(C)cc1N`, for which the Potency in [1] and in test [2] was > 92 µM (inactive) each time. Moreover, the Potency result in test [3], in [4], in [5], in test [6], in test [7] and in test [8] was “inactive” in each case. The Potency entry in test [9], in [10], in [11], in [12], in test [13] and in test [14] was “inactive” throughout. In addition, the Potency entry in test [15], in [16] and in test [17] was “inactive” in each case. Further, the max response was -0.963% in test [18] and 10.5% (inactive) in test [19]. The activation in test [20] was 3.33% (inactive).
Take `CC(=O)c1ccc(Cl)c(Cl)c1Cl`: the Potency in test [1] and in [2] was > 92 µM (inactive) in each case. Moreover, the Potency result in test [3], in [4], in [5], in [6], in [7] and in [8] was “inactive” throughout. Moreover, the Potency result in test [9], in test [10], in [11], in test [12], in test [13] and in test [14] was “inactive” throughout. The Potency entry in test [15], in test [16] and in test [17] was “inactive” each time. Further, the max response was -2.76% in [18] and 5.75% (inactive) in test [19]. Further, the activation in [20] is -0.636% (inactive).
For the compound `CCC(Cl)CC(Cl)C(Cl)C(Cl)C(Cl)C(C)Cl` (stereo not given), the Potency in test [1] and in [2] was > 92 µM (inactive) throughout. Further, the Potency entry in test [3], in [4], in [5], in test [6], in test [7] and in test [8] was “inactive” throughout. Besides, the Potency result in test [9], in [10], in [11], in test [12], in [13] and in test [14] was “inactive” each time. The Potency entry in test [15], in test [16] and in [17] was “inactive” in each case. The max response in [18] was 7.22%; in test [19], -1.06% (inactive). Also, the activation in test [20] was -0.274% (inactive).
Consider `CCCCC(CC)COC(=O)COc1ccc(Cl)cc1Cl` (stereo not given), for which the Potency in test [1] and in [2] was > 92 µM (inactive) in each case. Moreover, the Potency result in test [3], in [4], in test [5], in test [6], in test [7] and in [8] was “inactive” throughout. Further, the Potency result in test [9], in test [10], in test [11], in test [12], in test [13] and in test [14] was “inactive” each time. Moreover, the Potency entry in test [15], in test [16] and in test [17] was “inactive” each time. For the same compound, the max response is 0.541% and -5.28% in [18]; 18.5% (inactive) and 4.05% (inactive) in test [19]. Further, the activation in test [20] is 0.535% (inactive) and 1.47% (inactive).
Regarding `C=Cc1cccc(C)c1`, the Potency in [1] and in test [2] was > 92 µM (inactive) in each case. The Potency entry in test [3], in test [4], in test [5], in [6], in test [7] and in test [8] was “inactive” each time. The Potency result in test [9], in [10], in test [11], in test [12], in test [13] and in test [14] was “inactive” in each case. The Potency entry in test [15], in [16] and in test [17] was “inactive” throughout. Further, the max response was -7.34% in test [18] and -5.75% (inactive) in [19]. In addition, the activation in [20] was -0.0469% (inactive).
